Assay results published in the supplement of paper PMC8007513.
Where a name gives a salt, the structure may show the parent alone. ± gives the standard error. About 130 (10%) of roughly 1,300 compounds showed an effect of 50% or more. This is one part of a sample in which strong results are shown more often than they occur.

System: Trichoderma virens ATCC 9645
Test: growth yield (OD600) with compound + IPBC relative to untreated control; higher = less growth inhibition
Details: compound concentration: 100 uM, IPBC concentration: 200 ng/ml
Summary of the method: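 Library compounds (100 μM final), with or without a co-applied biocide (200 ng ml^−1), were added to 100 μl aliquots of Trichoderma virens ATCC 9645 spores at 15,000 spores ml^−1 in potato dextrose broth. Cultures were grown at 30 °C in 96-well plates, and OD600 was measured at 40 h and 72 h. Each growth value is a mean of duplicate screens, expressed relative to the control with neither agent.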

| Compound | growth yield (40 h) [%] | growth yield (72 h) [%] |
| --- | --- | --- |
| CCC(=O)O[C@@H](O[P@](=O)(CCCCc1ccccc1)CC(=O)N1C[C@H](C2CCCCC2)C[C@H]1C(=O)O)C(C)C [Fosinopril] + CCCCNC(=O)OCC#CI [3-iodo-2-propynyl butylcarbamate (IPBC)] | 86.9 ± 9.1 | 94.8 ± 7.3 |
| Cc1cc(CC(=O)O)n(C)c1C(=O)c1ccc(Cl)cc1 [Zomepirac sodium salt] + CCCCNC(=O)OCC#CI [3-iodo-2-propynyl butylcarbamate (IPBC)] | 89.59 ± 0.64 | 92.4 ± 2.2 |
| Cc1cc(C(C)(C)CC(C)(C)C)ccc1OCCOCC[N+](C)(C)Cc1ccccc1 [Methyl benzethonium chloride] + CCCCNC(=O)OCC#CI [3-iodo-2-propynyl butylcarbamate (IPBC)] | 2.86 ± 0.64 | 2.62 ± 0.1 |
| CSc1nc2cc(Cl)c(Oc3cccc(Cl)c3Cl)cc2[nH]1 [Triclabendazole] + CCCCNC(=O)OCC#CI [3-iodo-2-propynyl butylcarbamate (IPBC)] | 66.7 ± 3.2 | 120 ± 6.5 |
| O=C(CCCN1CCC(O)(c2ccc(Br)cc2)CC1)c1ccc(F)cc1 [Bromperidol] + CCCCNC(=O)OCC#CI [3-iodo-2-propynyl butylcarbamate (IPBC)] | 64.3 ± 2.1 | 87.3 ± 1.5 |
| COC1=CC(=O)C[C@@H](C)[C@]12Oc1c(Cl)c(OC)cc(OC)c1C2=O [Griseofulvin] + CCCCNC(=O)OCC#CI [3-iodo-2-propynyl butylcarbamate (IPBC)] | 48.8 ± 3.6 | 85.2 ± 1.1 |
| OCCN1C[C@H](O)[C@@H](O)[C@H](O)[C@H]1CO [Miglitol] + CCCCNC(=O)OCC#CI [3-iodo-2-propynyl butylcarbamate (IPBC)] | 90.1 ± 9.1 | 93 ± 4.5 |
| CCCCNc1ccc(C(=O)OCCOCCOCCOCCOCCOCCOCCOCCOCCOC)cc1 [Benzonatate] + CCCCNC(=O)OCC#CI [3-iodo-2-propynyl butylcarbamate (IPBC)] | 77.4 ± 1.1 | 83.27 ± 0.42 |
| CCC(=O)O[C@]1(C(=O)SCF)[C@H](C)C[C@H]2[C@@H]3C[C@H](F)C4=CC(=O)C=C[C@]4(C)[C@@]3(F)[C@@H](O)C[C@@]21C [Fluticasone propionate] + CCCCNC(=O)OCC#CI [3-iodo-2-propynyl butylcarbamate (IPBC)] | 101 ± 0.64 | 99.63 ± 0.42 |
| CC(CCc1ccccc1)NC(C)C(O)c1ccc(O)cc1 (stereo not given) [Nylidrin] + CCCCNC(=O)OCC#CI [3-iodo-2-propynyl butylcarbamate (IPBC)] | 95.3 ± 2.9 | 96.59 ± 0.1 |
| O=C(CCCN1CCC2(CC1)C(=O)NCN2c1ccccc1)c1ccc(F)cc1 [Spiperone] + CCCCNC(=O)OCC#CI [3-iodo-2-propynyl butylcarbamate (IPBC)] | 77.8 ± 2.9 | 90.4 ± 0.21 |
| CNCC[C@@H](Oc1ccccc1C)c1ccccc1 [Tomoxetine hydrochloride] + CCCCNC(=O)OCC#CI [3-iodo-2-propynyl butylcarbamate (IPBC)] | 78.31 ± 0.48 | 87.89 ± 0.84 |
| CCOC(=O)c1ccc(C#Cc2ccc3c(c2)C(C)(C)CCS3)nc1 [Tazarotene] + CCCCNC(=O)OCC#CI [3-iodo-2-propynyl butylcarbamate (IPBC)] | 81.2 ± 2.7 | 91.6 ± 1.4 |
| O=C(CCCN1CCC(O)(c2ccc(Cl)cc2)CC1)c1ccc(F)cc1 [Haloperidol] + CCCCNC(=O)OCC#CI [3-iodo-2-propynyl butylcarbamate (IPBC)] | 10.2 ± 1.9 | 60.4 ± 4.4 |
| C#CCN[C@@H]1CCc2ccccc21 [Rasagiline] + CCCCNC(=O)OCC#CI [3-iodo-2-propynyl butylcarbamate (IPBC)] | 84.5 ± 1.3 | 85.6 ± 1.1 |
| C[N+](C)(CCOc1ccccc1)Cc1ccccc1.O=C([O-])c1cc2ccccc2cc1O [Bephenium hydroxynaphthoate] + CCCCNC(=O)OCC#CI [3-iodo-2-propynyl butylcarbamate (IPBC)] | 63.5 | 85.3 ± 2.4 |
| CC(NCCc1ccc(O)cc1)C(O)c1ccc(O)cc1 (stereo not given) [Ritodrine hydrochloride] + CCCCNC(=O)OCC#CI [3-iodo-2-propynyl butylcarbamate (IPBC)] | 83.07 ± 0.16 | 92.4 ± 0.32 |
| CC(C)(C)CC(C)(C)c1ccc(OCCOCC[N+](C)(C)Cc2ccccc2)cc1 [Benzethonium chloride] + CCCCNC(=O)OCC#CI [3-iodo-2-propynyl butylcarbamate (IPBC)] | 3.18 ± 0.32 | 2.52 ± 0.42 |
| CC(C)(S)C(N)C(=O)O (racemic) [D,L-Penicillamine] + CCCCNC(=O)OCC#CI [3-iodo-2-propynyl butylcarbamate (IPBC)] | 94.8 ± 8.4 | 94.2 ± 5.5 |
| CN1CCN(C2=Nc3cc(Cl)ccc3Nc3ccccc32)CC1 [Clozapine] + CCCCNC(=O)OCC#CI [3-iodo-2-propynyl butylcarbamate (IPBC)] | 65.6 ± 2.7 | 93.8 ± 2.7 |
| CCOc1nc2cccc(C(=O)OCc3oc(=O)oc3C)c2n1Cc1ccc(-c2ccccc2-c2noc(=O)[nH]2)cc1 [Azilsartan kamedoxomil] + CCCCNC(=O)OCC#CI [3-iodo-2-propynyl butylcarbamate (IPBC)] | 110 ± 5.1 | 105 ± 2.7 |
| CCCCCCCCNC(C)C(O)c1ccc(SC(C)C)cc1 (stereo not given) [Suloctidil] + CCCCNC(=O)OCC#CI [3-iodo-2-propynyl butylcarbamate (IPBC)] | 5.08 ± 0.32 | 33.1 ± 2.5 |
| CCCCNc1ccc(C(=O)OCCN(C)C)cc1 + CCCCNC(=O)OCC#CI [3-iodo-2-propynyl butylcarbamate (IPBC)] | 81.5 ± 1.4 | 88.2 ± 0.32 |
| CCCCNc1c(C(=O)OCC)c(C)nc2c1cnn2CC [Tracazolate hydrochloride] + CCCCNC(=O)OCC#CI [3-iodo-2-propynyl butylcarbamate (IPBC)] | 21.9 | 53.7 ± 0.21 |
| O=C(O)c1cn(C2CC2)c2cc(N3CCNCC3)c(F)cc2c1=O [Ciprofloxacin hydrochloride monohydrate] + CCCCNC(=O)OCC#CI [3-iodo-2-propynyl butylcarbamate (IPBC)] | 86.2 ± 8.7 | 91.5 ± 6.3 |
